PubChem BioAssay (NCI)
This is part of a sample that, as a whole, favours compounds with a hit. Of some 83,000 tested, about 20% had one in any assay.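 Method: cells in 96-well plates; compound added at one concentration; 48 h incubation; percent growth measured; values under 10 scored active.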 The source made the active and inactive calls.

Experiments:
Test in all cases: NCI-60 one-dose screen, 48 h (100 = growth as untreated, 0 = no growth, -100 = all killed)
Settings in all cases: 10 µM unless noted
EKVX NSCLC = system: EKVX NSCLC
SN12C renal = system: SN12C renal
UO-31 renal = system: UO-31 renal
TK-10 renal = system: TK-10 renal
ACHN renal = system: ACHN renal
CAKI-1 renal = system: CAKI-1 renal
A498 renal = system: A498 renal
CCRF-CEM leukemia = system: CCRF-CEM leukemia
MOLT-4 leukemia = system: MOLT-4 leukemia
SR leukemia = system: SR leukemia

Measured: growth

COC(=O)/C(CCC=C(C)C)=C1\[C@@H](OC(C)=O)C[C@@]2(C)[C@H]1C[C@@H](O)[C@H]1[C@@]3(C)CC[C@H](NCc4ccccc4)[C@@H](C)[C@@H]3CC[C@@]12C
inactive: EKVX NSCLC 63% | SN12C renal 75.6% | UO-31 renal 47.5% | TK-10 renal 111% | ACHN renal 79.2% | CAKI-1 renal 72.5% | A498 renal 98.1% | CCRF-CEM leukemia 50.9% | MOLT-4 leukemia 28.1%
active: SR leukemia 0.245%

C=C1C(=O)O[C@H]2[C@H]1CC/C(COC(=O)/C=C\C(=O)O)=C\CC[C@@]1(C)O[C@@H]21
inactive: EKVX NSCLC 102% | SN12C renal 99.1% | UO-31 renal 85.2% | TK-10 renal 106% | ACHN renal 98% | CAKI-1 renal 100% | A498 renal 93.5% | CCRF-CEM leukemia 107% | MOLT-4 leukemia 110% | SR leukemia 114%

CC(C)C[C@H](C(=O)N[C@@H](C)C(N)=O)N1CC=CCN(O)S1(=O)=O
inactive: EKVX NSCLC 176% [5 µM] | SN12C renal 106% [5 µM] | UO-31 renal 109% [5 µM] | TK-10 renal 106% [5 µM] | ACHN renal 94.7% [5 µM] | CAKI-1 renal 115% [5 µM] | A498 renal 125% [5 µM] | CCRF-CEM leukemia 105% [5 µM] | MOLT-4 leukemia 102% [5 µM] | SR leukemia 95.3% [5 µM]

CCOC(=O)c1sc(-c2ccc(OS(=O)(=O)C[C@]34CCC(CC3=O)C4(C)C)c(C=O)c2)nc1C
active: TK-10 renal 5.83% | CAKI-1 renal 0.933% | A498 renal -2.42% | MOLT-4 leukemia 4.72%
inactive: EKVX NSCLC 36.5% | SN12C renal 28.7% | UO-31 renal 29% | ACHN renal 39.8% | CCRF-CEM leukemia 11.7% | SR leukemia 21.2%

COc1cc(/C=C2\CN(S(=O)(=O)c3ccccc3)C/C(=C\c3cc(CN4CCCC4)c(O)c(OC)c3)C2=O)cc(CN2CCCC2)c1O
active: SN12C renal -25.8% | A498 renal 8.57% | CCRF-CEM leukemia 7.45% | MOLT-4 leukemia 1.22%
inactive: EKVX NSCLC 24.7% | UO-31 renal 34.7% | TK-10 renal 26.8% | ACHN renal 12.1% | CAKI-1 renal 75.3% | SR leukemia 17.5%

Cc1cc2c(c(C)c1Cl)C(=O)/C(=C/c1ccco1)O2
inactive: EKVX NSCLC 83.4% | SN12C renal 96% | UO-31 renal 78.3% | TK-10 renal 93.9% | ACHN renal 92.2% | CAKI-1 renal 93.7% | A498 renal 104% | CCRF-CEM leukemia 95.6% | MOLT-4 leukemia 97.3% | SR leukemia 69.7%

COc1cc2nc(NC3CCC3)nc(NC3CCN(C(C)C)CC3)c2cc1OC
active: SR leukemia 2.34%
inactive: EKVX NSCLC 83.5% | SN12C renal 92.2% | UO-31 renal 80.6% | TK-10 renal 46.8% | ACHN renal 57.2% | CAKI-1 renal 92.2% | A498 renal 75.9% | CCRF-CEM leukemia 46.5% | MOLT-4 leukemia 45.5%

CS(=O)(=O)Nc1ccc(C(=O)NC(C(=O)NO)c2ccc(-c3cccc(F)c3)cc2)cc1 (stereo unspecified)
inactive: EKVX NSCLC 97.4% | SN12C renal 75.3% | UO-31 renal 19.3% | TK-10 renal 30.3% | ACHN renal 58.7% | CAKI-1 renal 49.9% | A498 renal 95.6% | CCRF-CEM leukemia 95.1% | MOLT-4 leukemia 103% | SR leukemia 78.8%

O=C(/C=C/c1ccc(Cl)cc1)c1ccc(Nc2nc(NCCO)nc(Nc3ccc(Cl)cc3)n2)cc1
inactive: EKVX NSCLC 59.1% | SN12C renal 83.1% | UO-31 renal 57.3% | TK-10 renal 94.2% | ACHN renal 57.2% | CAKI-1 renal 67.3% | A498 renal 79.5% | CCRF-CEM leukemia 47.2% | MOLT-4 leukemia 46.1% | SR leukemia 23.2%

O=C1/C(=C/c2ccc(O)cc2)COc2ccc(O)c(O)c21
active: SN12C renal -4.74% | UO-31 renal -88.5% | ACHN renal -16.2% | CAKI-1 renal 6.4% | CCRF-CEM leukemia 9.61% | MOLT-4 leukemia 4.43%
inactive: EKVX NSCLC 71.5% | TK-10 renal 54.1% | A498 renal 98.4% | SR leukemia 12.7%

NCCOc1ccccc1/C=C1\c2ccccc2-c2ccc([N+](=O)[O-])cc21
active: SN12C renal -17.9% | UO-31 renal -7% | TK-10 renal -1.56% | ACHN renal -73.6% | CAKI-1 renal 1.27% | CCRF-CEM leukemia 0.81% | MOLT-4 leukemia -14.1% | SR leukemia -23.7%
inactive: EKVX NSCLC 54.9% | A498 renal 25.1%

CC[C@]1(O)C[C@@H]2CN(CCc3c([nH]c4ccccc34)[C@@](C(=O)OC)(c3cc4c(cc3OC)N(C)[C@H]3[C@@](O)(C(=O)OC)[C@H](OC(=O)CCCBr)[C@]5(CC)C=CCN6CC[C@]43[C@@H]65)C2)C1
inactive: EKVX NSCLC 31% | SN12C renal 23.9% | UO-31 renal 37.7% | TK-10 renal 46.5% | ACHN renal 28.2% | MOLT-4 leukemia 17.3%
active: CAKI-1 renal 9.84% | A498 renal -1.7%

N#CC(C#N)=Cc1c(-c2ccccc2)[nH]c2ccccc12
active: A498 renal -3.79%
inactive: EKVX NSCLC 66% | SN12C renal 44.3% | UO-31 renal 38.9% | TK-10 renal 67.6% | ACHN renal 65.5% | CAKI-1 renal 38.6% | MOLT-4 leukemia 26.9% | SR leukemia 32.2%

O=C1Nc2ccccc2/C1=C/c1ccc[nH]1
inactive: EKVX NSCLC 32.8% | SN12C renal 92.7% | UO-31 renal 61.9% | TK-10 renal 63.5% | ACHN renal 84% | CAKI-1 renal 77.4% | A498 renal 88.5% | MOLT-4 leukemia 101% | SR leukemia 71.7%

COc1ccc2sc3c(NCCCN)nc4ccccc4c3c(=O)c2c1
inactive: EKVX NSCLC 57.5% | SN12C renal 81.3% | UO-31 renal 67.1% | TK-10 renal 74.8% | ACHN renal 48.7% | CAKI-1 renal 73% | A498 renal 49.8%
active: MOLT-4 leukemia -17.3% | SR leukemia 2.94%

COc1ccc(N)c(-c2cc3c(c4c2[nH]c2ccc(OC)cc24)CCCC3)c1
inactive: EKVX NSCLC 72.5% | SN12C renal 87.8% | UO-31 renal 57.6% | TK-10 renal 114% | ACHN renal 89.4% | CAKI-1 renal 67.1% | A498 renal 88.8% | MOLT-4 leukemia 68.8% | SR leukemia 79.1%

CCN1CCN(C(=S)SCC(=O)Nc2nc3ccc(C)cc3s2)CC1
inactive: EKVX NSCLC 122% | SN12C renal 99.1% | UO-31 renal 60.6% | TK-10 renal 111% | ACHN renal 103% | CAKI-1 renal 87.2% | A498 renal 126% | MOLT-4 leukemia 111% | SR leukemia 103%

NCCNc1nc2ccc(F)cc2c2c(=O)c3cc(F)ccc3sc12
inactive: EKVX NSCLC 75.9% | SN12C renal 46.3% | UO-31 renal 35.6% | TK-10 renal 59.1% | ACHN renal 31.6% | CAKI-1 renal 22.5% | A498 renal 41.2%
active: MOLT-4 leukemia 5.51%

COc1cc(C2C3=C(COC3=O)N(CCO)c3cc4c(cc32)CCC4)cc(OC)c1O (stereo unspecified)
inactive: EKVX NSCLC 34.3% | SN12C renal 33.5% | UO-31 renal 49.7% | TK-10 renal 45% | ACHN renal 42.8% | CAKI-1 renal 21.1% | A498 renal 17.2% | MOLT-4 leukemia 20.6% | SR leukemia 33.1%

N#C/C(=C\c1c(-c2ccccc2)[nH]c2ccccc12)S(=O)(=O)c1ccccc1
inactive: EKVX NSCLC 61.7% | SN12C renal 54% | UO-31 renal 51.2% | TK-10 renal 69.4% | ACHN renal 59.4% | CAKI-1 renal 41.5% | A498 renal 24.2% | MOLT-4 leukemia 33.7% | SR leukemia 17.9%

O=S1(=O)N(Cc2ccccc2)[C@@H](Cc2ccccc2)C2O[C@H]2[C@H](Cc2ccccc2)N1Cc1ccccc1 (stereo partly specified)
inactive: EKVX NSCLC 24% | SN12C renal 47.8% | UO-31 renal 68.1% | TK-10 renal 71% | ACHN renal 41.2% | CAKI-1 renal 33.8% | A498 renal 65.4% | MOLT-4 leukemia 35.4% | SR leukemia 29.6%

Nc1nc(-c2ccccc2Br)nn1-c1nc2ccccc2s1
inactive: EKVX NSCLC 92.2% | SN12C renal 100% | UO-31 renal 105% | TK-10 renal 118% | ACHN renal 98.3% | CAKI-1 renal 97.2% | A498 renal 101% | MOLT-4 leukemia 88.3% | SR leukemia 81.5%

CCN(CC)CCNC(=O)C(Cl)=C1C(Cl)=C(Cl)C(Cl)=C1Cl
inactive: EKVX NSCLC 87.8% | SN12C renal 47.8% | UO-31 renal 43.6% | TK-10 renal 59.4% | ACHN renal 48.6% | A498 renal 71.8% | MOLT-4 leukemia 15% | SR leukemia 34.8%
active: CAKI-1 renal 6.11%

O=C(Nc1ccc(Cl)cc1)c1cc2ccccc2cc1OP(=O)(O)O
inactive: EKVX NSCLC 24.8% | SN12C renal 41.4% | TK-10 renal 18.7% | ACHN renal 17.2% | A498 renal 28.7% | MOLT-4 leukemia 38.9% | SR leukemia 53.9%
active: UO-31 renal 2.13% | CAKI-1 renal -8.12%

O=C(c1ccccc1)N(C(=S)NCCc1ccc(Cl)cc1)c1ccccc1
inactive: EKVX NSCLC 96.3% | SN12C renal 110% | UO-31 renal 80% | TK-10 renal 82.5% | ACHN renal 108% | CAKI-1 renal 93.2% | A498 renal 95.3% | MOLT-4 leukemia 47.6%

O=C1/C=C/[C@@H](O)[C@@H]2C[C@@H](O)C[C@H]2/C=C/CCCCO1
active: UO-31 renal 8.64% | A498 renal -25.5% | MOLT-4 leukemia 5.39%
inactive: EKVX NSCLC 20.6% | SN12C renal 45.3% | TK-10 renal 32.1% | ACHN renal 17.9% | CAKI-1 renal 18.4% | SR leukemia 14.4%

O=C(/C=C/c1ccc(C(F)(F)F)cc1)c1ccc(Nc2nc(NCCO)nc(Nc3ccc(Cl)cc3)n2)cc1
inactive: EKVX NSCLC 59.1% | SN12C renal 79.1% | UO-31 renal 59.9% | TK-10 renal 86.6% | ACHN renal 52.2% | CAKI-1 renal 68.2% | A498 renal 78.5% | MOLT-4 leukemia 20.7% | SR leukemia 21.2%
